Screening data deposited in PubChem BioAssay by Broad Institute.
A selection: hits, their analogues and other compounds. The true share with any hit is near 8.1%.
Shh pathway inh: Sonic Hedgehog pathway inhibition; actives 2.1% (n = 22,000); Shh-LIGHT2 Gli-luciferase reporter, 30 h; AID 2313; inhibition, % (test concentration not listed);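 active = mean inhibition across valid replicates above about 65%, limit read from the data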;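 also: pathway switched on by Shh-conditioned medium diluted 1 in 25 in low serum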
NOMO-1 viab: STK33 inhibitor candidate reducing NOMO-1 cell viability; actives 7.5% (n = 37,000); AID 2330; NOMO-1 AML viability, CellTiter-Glo luminescence, 72 h; inhibition, % (no concentration beside the values); in the data active = inhibition above about 80%
MITF inhib: MITF inhibition. AID 2240. inhibition, % (no concentration beside the values). actives 0.28% (n = 37,000). TRPM1 promoter luciferase, luminescence, 24 h; in the data active = inhibition above about 85%;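 also: human melanocyte line stably carrying TRPM1 promoter luciferase reporter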
Hits are given with their value; i = inactive; nt = no result given.

SMILES	Shh pathway inh	NOMO-1 viab	MITF inhib
Cc1c(C(N)=O)nnc2cc(-c3ccccc3)nn12	nt	i	i
COc1ccc(NC(=O)Nc2cccc3c2O[C@H](CN(C)C(=O)Nc2ccc(OC)cc2)[C@H](C)CN([C@H](C)CO)C3=O)cc1	i	i	i
C[C@H]1CN([C@@H](C)CO)C(=O)c2cccc(NC(=O)CCCCCC(=O)Nc3ccccc3N)c2O[C@H]1CN(C)Cc1ccc(-c2ccccc2)cc1	nt	121.8	i
COc1cccc(C(=O)NC(c2ccc(Cl)cc2)c2c(O)ccc3ccccc23)c1 (centres undefined)	nt	108	102
COc1ccc(S(=O)(=O)N(C)CC(=O)Nc2ccc(F)c(Cl)c2)cc1C	nt	i	i
CCc1ccc(-n2c(C)nnc2SCC(=O)Nc2ccc(Cl)cc2Cl)cc1	nt	i	i
Cc1c(C)c(C)c(CSc2ccccc2N)c(C)c1C	nt	91.5	i
C[C@@H]1CCCCO[C@H](CN(C)C(=O)Nc2ccc(C(F)(F)F)cc2)[C@@H](C)CN([C@H](C)CO)C(=O)c2cc(NS(=O)(=O)c3ccc(Cl)cc3)ccc2O1	i	119.5	i
CC(=O)N/C(=C\c1ccc2ccccc2c1)C(=O)O	i	i	i
COc1ccc(NC(=O)CC2NCCNC2=O)cc1 (centres undefined)	nt	i	i
NC(=O)COc1ccc(NC(=O)c2cccnc2)cc1	nt	i	i
S=C(NCc1csc2ccccc12)NCC1CC1	i	i	i
C[C@@H]1CN([C@H](C)CO)C(=O)c2cccc(NC(=O)c3nc4ccccc4s3)c2O[C@H]1CN(C)Cc1ccc(Cl)c(Cl)c1	i	91	i
O=S(=O)(/C=C/c1ccccc1)Nc1ccccc1	i	i	i
C[C@@H]1CN([C@@H](C)CO)C(=O)Cc2cc(N(C)C)ccc2O[C@@H]1CN(C)Cc1ccccc1	i	122.2	i
C[C@@H]1CN([C@H](C)CO)C(=O)c2cc(NS(=O)(=O)c3ccc(Cl)cc3)ccc2O[C@H]1CN(C)Cc1ccc(C(=O)Nc2ccccc2N)cc1	nt	i	i
C[C@H]1CN([C@@H](C)CO)C(=O)Cc2cc(NS(=O)(=O)c3ccc(Cl)cc3)ccc2O[C@@H]1CN(C)Cc1ccccc1	i	106.8	i
COc1ccc(C(CC(=O)O)C(=O)O)cc1OC (centres undefined)	nt	i	i
CCC(C)C(=O)c1c(O)cc2c(c1O)CC(CC=C(C)C)C(C)(C)O2 (centres undefined)	i	88.2	i
C[C@@H]1CN([C@H](C)CO)C(=O)c2cccc(NC(=O)Nc3ccc(C(F)(F)F)cc3)c2O[C@H]1CN(C)Cc1ccccc1	i	100.6	i
CSc1nc2ccc(S(=O)(=O)NCCOc3ccc(Cl)cc3)cc2s1	nt	i	i
C[C@H](CO)N1C[C@H](C)[C@H](CN(C)C)Oc2ccc(NC(=O)Nc3ccc(C(F)(F)F)cc3)cc2CC1=O	nt	i	i
COC(=O)c1cc(C(=O)NCc2ccco2)cc([N+](=O)[O-])c1	nt	i	i
C[C@H](CO)N1C[C@H](C)[C@@H](CN(C)Cc2ccccc2)Oc2c(NC(=O)Nc3ccccc3)cccc2C1=O	i	103	i
COc1ccc2c(C)nc(Nc3nc(C)cc(=O)[nH]3)nc2c1	nt	117	i
SMILES	Shh pathway inh	NOMO-1 viab	MITF inhib
Cc1ccc(N(CC(=O)Nc2ccc(Br)cc2F)S(C)(=O)=O)cc1C	nt	i	i
COC(=O)c1cc(NC(=O)CSc2nc(Nc3ccccc3)nc(N3CCOCC3)n2)ccc1Cl	nt	117	i
COc1cc(Cl)c(C)cc1NC(=O)CSc1nnc(-c2ccncc2)n1C	nt	i	i
COc1cc(O)c(C(C)=O)c(OC)c1	i	i	i
COC(=O)c1cc(OC)c(OC)cc1NC(=O)CSc1nc(C)cc(C(F)(F)F)c1C#N	nt	i	i
C/C=C/c1ccc(O)cc1C(=O)C(C)O (centres undefined)	i	i	i
CC(C(=O)Oc1cccc2cccnc12)N1C(=O)c2ccccc2C1=O (centres undefined)	nt	127.3	i
O=C(CC1(O)C(=O)N(Cc2ccc(Cl)c(Cl)c2)c2ccccc21)c1cccc([N+](=O)[O-])c1 (centres undefined)	nt	108	i
C[C@@H]1CN([C@H](C)CO)C(=O)Cc2cc(N(C)C)ccc2O[C@H]1CN(C)Cc1ccccc1	i	i	i
